# Shiga inhibitor: Shiga toxin inhibition | Vero cells, Shiga toxin protein synthesis inhibition reporter | inhibition, % at 38.7 µM | 9.2% of 290,000 active; in the data active means inhibition mostly above about 28%, no sharp cut-off; inactive means mostly below about 43%; further: 0% is about no effect
# FBPA Giardia inh: Giardia lamblia aldolase inhibition; A8B2U2; purified Giardia FBPA; Potency, µM (titrated, usually from 59.6 µM), for inactives: at the top dose activity, negative = inhibition, hits mostly inhibitors; 0.71% of 290,000 active; further: potency means the concentration at half of the fitted maximal effect; on the % scale 0 is the no-effect control and ±100 the full control effect; nearly all actives have a fitted effect of over 55% in size
# Target sequence (A8B2U2 whole entry, looked up): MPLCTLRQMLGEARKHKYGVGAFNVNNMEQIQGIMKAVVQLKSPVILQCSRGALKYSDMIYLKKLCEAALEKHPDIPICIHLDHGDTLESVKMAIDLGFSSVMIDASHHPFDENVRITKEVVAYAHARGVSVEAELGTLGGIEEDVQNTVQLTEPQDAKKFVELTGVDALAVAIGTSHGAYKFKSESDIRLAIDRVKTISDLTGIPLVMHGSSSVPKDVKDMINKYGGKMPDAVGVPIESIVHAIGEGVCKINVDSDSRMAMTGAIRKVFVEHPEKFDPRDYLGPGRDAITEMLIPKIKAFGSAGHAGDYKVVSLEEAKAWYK
#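 40 nM FBPA preincubated 10 min at RT with compound (up to 57.5 uM final), then substrate plus GAPDH/TPI/NAD/arsenate coupling and diaphorase/resazurin added. Fluorescence read after 20 min at RT, 525/598 nm.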
# CHX counter: affects cycloheximide protein synthesis inhibition readout, counter-screen | max response, % | 12% of 300,000 active | cell reporter, cycloheximide protein synthesis inhibition counterscreen; in the data active means max response mostly above about 13%, no sharp cut-off; inactive means mostly below about 14%; further: read at 38.3 µM for the half of the compounds with a filed dose; 0% is about no effect
# LmPK inh: blocks Leishmania mexicana pyruvate kinase activity; Q27686; purified LmPK, Kinase-Glo ATP luminescence, 1 h; Potency, µM (top dose mostly 57.5 µM), for inactives: at the highest dose activity change, negative = inhibition, hits mostly inhibitors; 0.37% of 290,000 active; further: potency means the concentration at half of the fitted maximal effect; on the % scale 0 is the no-effect control and ±100 the full control effect
#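 Purified LmPK (0.1 nM) converted ADP (0.1 mM) to ATP with PEP (0.5 mM) in imidazole buffer pH 7.2 with KCl and MgCl2, 1 h at room temperature. ATP was read by Kinase-Glo luminescence; data normalized to uninhibited and no-enzyme controls.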
# NS1 function inh: inhibitors of influenza NS1 protein function. Potency, µM (doses to about 46.1 µM), without a hit: at the top dose activity, positive = more growth. 0.4% of 270,000 active. AID 2326; calls by dose curve; further: potency means the concentration at half of the fitted maximal effect; actives are rising curves; nearly all actives have a fitted effect of over 50% in size
#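 S. cerevisiae expressing influenza A NS1, grown in glucose, washed, then diluted 1:100 into pH 6.0 -URA galactose medium with 23 nl compound. Growth recovery read as OD600; NS1-free strain serves as control.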
# The depositor's hits bear a star; ? = inconclusive; . = no result given; + = active, no number; [ ] = remark or other dose. Sampled rows, rich in hits. Any-hit rate of the full collection: about 14%. Unless noted, the call rests on the fitted dose curve; in most records, active means well fitted curve in the direction sought with a large enough effect; inconclusive means small, poorly fitted or top-dose-only effect, or another doubt; inactive means no such curve, though single readings can be large; an effect the other way counts as inactive or inconclusive.
SMILES,Shiga inhibitor,FBPA Giardia inh,CHX counter,LmPK inh,NS1 function inh
c1coc(-c2nnc3sc(-c4cccs4)nn23)c1,45,1%,14*,-8%,-16%
CN(CCc1ccccn1)S(=O)(=O)c1ccccc1F,-21,18%,-6,-5%,5%
CN(CCc1ccccn1)C(=O)Nc1ccc(C(C)(C)C)cc1,26,-12%,20*,2%,-4%
CS(=O)(=O)c1ccc2nc(NC(=O)CCS(=O)(=O)c3ccccc3)sc2c1,-8,7%,-3,0%,-15%
CCc1nnc(NC(=O)C2CCCN(S(=O)(=O)c3ccc(OC)cc3)C2)s1 (centres undefined),72*,3%,38*,-5%,0%
C=CCN(Cc1nc(-c2cc(OC)ccc2OC)oc1C)C1CCS(=O)(=O)C1 (centres undefined),12,-11%,-4,6%,5%
CCc1[nH]nc(C(=O)NC2CCCc3c2cnn3-c2cc(C)cc(C)c2)c1C (centres undefined),55*,.,27*,-6%,-73%
O=C(COc1cccnc1[N+](=O)[O-])Nc1ccc2c(c1)OCO2,59,2%,-2,5%,5%
O=c1cc(-c2cccc(F)c2)[nH]c2ccccc12,-22,-10%[136 µM],5,12%,-5%
CCCCN(C)C(=S)Nc1ccc2nc(N3CCN(CC)CC3)cc(C)c2c1,82*,-13%,13,2%,-2%
CN(C)S(=O)(=O)c1cccc(NC(=S)N/N=C/c2cccc(O)c2)c1,36,-9%,18,3%,-1%
CCOc1ccc(N2C(=O)S/C(=C\c3ccc(O)c(OCC)c3)C2=O)cc1,13,-5%,-4,1%,-6%
C=C(C)c1cccc(C(C)(C)NC(=O)Nc2ccc(C)cn2)c1,63*,5%,21*,7%,5%
CCN1CCCC1Cn1c(-c2ccccc2)nc2c(N(CCOC)CCOC)nc(C)nc21 (centres undefined),.,1%,.,.,.
Cc1ccc(C2(c3ccc(C)c(O)c3C)CCN(C)CC2)c(C)c1O,.,.,.,.,-3%
O=C(NCc1ccc2c(c1)OCO2)Nc1cccc(Cl)c1,57*,-1%,41*,3%,-19%
N/C(Cc1ccc(Cl)cc1Cl)=N\OC(=O)c1ccccc1F,75*,1%,53*,3%,.
CC(=O)NCCn1c(C)cc2ccccc21,-9,-5%,-1,-1%,-41%
O=C(CSc1nc2ccccc2c(=O)n1-c1ccccc1)NCc1ccco1,41,-3%,42*,7%,-16%
O=C(c1ccccc1)N1CCN(CC(O)COc2ccc(Br)cc2)CC1 (centres undefined),.,-9%,-3,5%,?
CSc1nnc(NC(=O)C2CCCCC2)s1,-3,-7%,-2,1%,8%
O=C(CSCc1ccccc1)N1CCN(c2ccccc2)CC1,+,3%,47*,0%,-10%
COc1cccc(NC(=O)CCSc2ccc3ccccc3n2)c1,17,-7%,15*,0%,-5%
COc1cc(CNc2ccc3[nH]c(=O)[nH]c3c2)ccc1OCc1ccccc1,18,-5%,14,3%,19%
CC(C)(C)[C@H]1C=C(C(N)=O)O[C@@H](OCc2ccc(CO)cc2)C1,40,-8%,13*,-1%,-1%
SMILES,Shiga inhibitor,FBPA Giardia inh,CHX counter,LmPK inh,NS1 function inh
CS(=O)(=O)c1cnc(-c2ccccc2)nc1Oc1ccc(F)cc1,13,0%,1,2%,6%
NNc1nc2c(F)cc(F)cc2s1,82*,-10%,70*,-19%,-10%
COC(=O)N1CCC2(CCN(C(=O)Nc3cccc(C#N)c3)CC2)CC1,.,12%,.,.,.
CCC(=O)C1=C(c2ccc(OC)c(OC)c2)N(C(=O)CC)n2c(CC)nnc2S1,-7,.,5,.,.
CCCCC(=O)Nc1cc(C)c(NC(=O)c2ccco2)cn1,-5,-3%,16,-3%,9%
Cc1cccc(C)c1NC(=O)Cn1cc(C=O)c2ccccc21,-12,1%,-2,-10%,-1%
CN1CCc2c(sc3nc(SCC(=O)N4CCOCC4)n(-c4ccc(Cl)cc4)c(=O)c23)C1,-4,-26%,-3,10%,10%
c1ccc2c(c1)Cc1cc3ccccc3nc1-2,62*,-1%,26*,?,-52%
O=C1CCC(O)CCN1CCSc1ccccc1 (centres undefined),50*,5%,34*,-1%,20%
O=[N+]([O-])c1cc(C=Nc2cccc3c(O)cccc23)ccc1Cl,14,-9%,4,3%,-18%
Cc1ccccc1-n1ncc(C(C)NC(=O)c2ccco2)c1C (centres undefined),55*,2%,29*,2%,1%
CCOC(=O)NN=C1CCC(c2ccccc2)CC1 (centres undefined),10,1%,9.8*,7%,10%
CC(=O)Nc1nc(=O)c2ccccc2s1,32,1%,-7,0%,-3%
CC(C)CCCC(C)C1CCC2C3CC=C4CC(O)CCC4(C)C3CCC12C (centres undefined),.,8%,.,.,.
O=C(/C=C/c1ccc(O)c(O)c1)c1ccc(O[C@@H]2O[C@H](CO)[C@@H](O)[C@H](O)[C@H]2O)c(O)c1O,25,?,16,.,.
Cc1ccc(C(=O)Nc2cccc(C(=O)O)c2)cc1,71*,-6%,42*,-17%,0%
Nc1ccc2c(c1)Cc1ccccc1-2,64*,5%,34*,0%,15%
CCOc1ccc(-c2nnn(CC(=O)NCc3ccco3)n2)cc1,28,1%,26*,-2%,-9%
O=Cc1c(SCCO)nc2ccccn2c1=O,7,-5%,-1,-6%,3%
Cc1cc2c(nc1C)CCCCN2C[C@H](O)CN1CCCc2nc(-c3ccc(Br)cc3)ccc21,.,-4%[12.9 µM],.,.,.
COc1ccc2c(c1)C(=NO)c1cc(OC)ccc1-2,22*,1%,18*,2%,-56%
CC1=C(C)/C(=N\OS(=O)(=O)c2ccccc2)C=CC1=O,-15,4.5µM*,-2,7%,-249%
CCOc1cc(CNc2ccc(O)cc2)ccc1OCc1ccc(Cl)cc1Cl,51*,16µM*,26*,-1%,-11%
CC(C)Sc1nnc(NC(=O)C2CC2)s1,+,3%,35*,-2%,?
COc1ccc(/C=N\NC(=O)c2sccc2C)cc1Cn1nc(C)cc1C,105*,.,42*,-1%,-24%
SMILES,Shiga inhibitor,FBPA Giardia inh,CHX counter,LmPK inh,NS1 function inh
O=C(NCc1nc2ncc(Br)cc2[nH]1)c1ccccc1,48,-9%,15*,0%,-5%
O=C(Nc1ccc(N2CCCCC2)cc1)c1cc([N+](=O)[O-])cc([N+](=O)[O-])c1,22,0%,-1,-8%,.
Cc1cc(C)n(-c2nnc3c4ccccc4n(C)c3n2)n1,113*,-9%,44*,-20%,-30%
O=C1CCCC/C1=C/Nc1ccc(C(=O)O)cc1,42,-6%,30*,-26%,-9%
Oc1ccccc1N1CCN(CC(O)COC2CCCc3ccccc32)CC1 (centres undefined),-7,?,-2,-15%,0%
CCCc1ccc(-c2cc(C(=O)NC3=NCCS3)c3ccccc3n2)cc1,24*,3%,19*,-9%,1%
Cc1cc(NC(=O)CSc2nnnn2-c2ccccc2)no1,-3,6%,-3,-4%,1%

# Compound activity: PubChem, National Center for Advancing Translational Sciences (NCATS)
